Among the data in PubChem BioAssay (NCI) are growth values, retold here.

Compounds without any hit were thinned out: in the full panel of roughly 83,000, 20% have a hit.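 Treatment: one concentration, 48 hours, 96-well format. Scoring: percent growth, with anything below 10 considered active.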 Unmarked numbers belong to inactive results. Active and inactive are the calls of the source.

Test systems include NCI-H23 lung; NCI-H226 lung; NCI-H322M lung; HOP-62 NSCLC; NCI-H460 lung; HOP-92 NSCLC; NCI-H522 lung; A549/ATCC NSCLC; 786-0 renal; COLO 205 colon; DU-145 prostate; K-562 leukemia; MALME-3M melanoma; MDA-MB-231 breast; RXF 393 renal; SF-268 CNS; SF-295 CNS; SF-539 CNS; UACC-257 melanoma; M14 melanoma.
What all share (experiment): NCI-60 one-dose screen, 48 h (100 = growth as untreated, 0 = no growth, -100 = all killed)
What all share (details): 10 µM unless noted

For `CS(=O)(=O)Nc1cc(-c2ccc3ncnc(Nc4ccc(OCc5ccccn5)c(Cl)c4)c3c2)cnc1Cl`, the growth with NCI-H23 lung was -8.13% (active); in the assay on NCI-H226 lung it was 21.2%; in the assay on NCI-H322M lung, 9.88% (active); with HOP-62 NSCLC it was 15.3%; in the assay on NCI-H460 lung, 9.64% (active); with HOP-92 NSCLC it was -6.05% (active). In addition, the growth in the assay on NCI-H522 lung was -18.3% (active); with A549/ATCC NSCLC, 11.8%; with 786-0 renal it was 22.2%; in the assay on COLO 205 colon, -90.9% (active); with DU-145 prostate, 16.5%; in the assay on K-562 leukemia, 21.1%. Besides, the growth in the assay on MALME-3M melanoma was -35.7% (active); with MDA-MB-231 breast, 2.29% (active); in the assay on RXF 393 renal, -31.4% (active); with SF-268 CNS, 10.9%; with SF-295 CNS, -2.49% (active); in the assay with SF-539 CNS, -11.7% (active). Besides, the growth was 14.3% with UACC-257 melanoma and 30% in the assay on M14 melanoma.

For `CCN1C(=O)N(c2ccccc2)C2NC(=S)N(/N=C/C=C/c3ccccc3OC)C21` (stereo not given), the growth was 39.6% with NCI-H23 lung; 49.9% with NCI-H226 lung; 41.8% in the assay with NCI-H322M lung; 35.1% in the assay with HOP-62 NSCLC; 3.66% (active) in the assay on NCI-H460 lung; 43.4% in the assay with HOP-92 NSCLC. Besides, the growth in the assay on NCI-H522 lung is 9.88% (active); in the assay on A549/ATCC NSCLC, 24.1%; with 786-0 renal, 26%; with COLO 205 colon it was 6.54% (active); in the assay on DU-145 prostate it was 5.45% (active); in the assay with K-562 leukemia it was 9.41% (active). Moreover, the growth with MALME-3M melanoma is 40.9%; with MDA-MB-231 breast, 16.7%; in the assay with RXF 393 renal, 62.2%; in the assay with SF-268 CNS, 47.3%; with SF-295 CNS, 14.2%; with SF-539 CNS it was -13.3% (active). Moreover, the results for the growth in the assay on UACC-257 melanoma and with M14 melanoma were 22% and 11.2%, respectively.

Turning to `CC1(C)CC[C@]2(CO)CC[C@]3(C)[C@](O)([C@H](O)C[C@@H]4[C@@]5(C)CCCNC(C)(C)[C@@H]5CC[C@]43C)[C@@H]2C1`, the growth in the assay on NCI-H23 lung was 95%; with NCI-H226 lung, 106%; in the assay on NCI-H322M lung, 103%; in the assay with HOP-62 NSCLC, 101%; with NCI-H460 lung, 88.8%; in the assay with HOP-92 NSCLC, 94%. Besides, the growth was 92.4% with NCI-H522 lung; 85.2% with A549/ATCC NSCLC; 101% in the assay with 786-0 renal; 44.2% in the assay with COLO 205 colon; 103% in the assay with DU-145 prostate; 10.3% with K-562 leukemia. Further, the growth is 101% with MALME-3M melanoma; 102% in the assay with MDA-MB-231 breast; 94.9% in the assay with RXF 393 renal; 98.9% in the assay with SF-268 CNS; 108% in the assay on SF-295 CNS; 97.9% with SF-539 CNS. Further, the growth in the assay on UACC-257 melanoma was 96.3%; in the assay on M14 melanoma, 96.1%.

As to `O=C(c1ccc(Br)cc1)C(Br)C(c1ccc(Cl)cc1)C(c1ccccc1)[N+](=O)[O-]` (stereo not given), the growth in the assay on NCI-H23 lung was 91.4%; in the assay with NCI-H226 lung it was 99.3%; with NCI-H322M lung, 101%; in the assay on HOP-62 NSCLC, 99.7%; in the assay with NCI-H460 lung, 95.5%; with HOP-92 NSCLC, 107%. The growth is 85.7% in the assay with NCI-H522 lung; 93.8% in the assay with A549/ATCC NSCLC; 90.3% in the assay on 786-0 renal; 110% with COLO 205 colon; 97.5% with DU-145 prostate; 106% in the assay on K-562 leukemia. The growth in the assay with MALME-3M melanoma was 86.2%; with MDA-MB-231 breast, 85.4%; with RXF 393 renal, 77.2%; with SF-268 CNS, 90.2%; in the assay with SF-295 CNS, 95.1%; in the assay on SF-539 CNS it was 96%. Further, the growth in the assay on UACC-257 melanoma was 102%; in the assay with M14 melanoma, 92.8%.

As to `COc1ccc(Nc2ncc(C#N)c(NCCCNC(=O)C3CCC3)n2)cc1`, the growth was 67.6% in the assay with NCI-H23 lung; 49% in the assay with NCI-H226 lung; 80.8% in the assay on NCI-H322M lung; 31.4% in the assay with HOP-62 NSCLC; 41.7% with NCI-H460 lung; 64.3% with HOP-92 NSCLC. In addition, the growth in the assay on NCI-H522 lung was 85.1%; with A549/ATCC NSCLC, 61.2%; in the assay with 786-0 renal it was 50.4%; in the assay with COLO 205 colon, 33.3%; in the assay on DU-145 prostate it was 60.7%; in the assay with K-562 leukemia, 50.4%. In addition, the growth with MALME-3M melanoma is 78.8%; with MDA-MB-231 breast, 56.5%; in the assay on RXF 393 renal, -4.62% (active); with SF-268 CNS, 30.7%; in the assay with SF-295 CNS it was 76.8%; with SF-539 CNS, 28.5%. Further, the values for the growth in the assay on UACC-257 melanoma and in the assay with M14 melanoma were 113% and 70.9%, respectively.

On to `Cn1cc(-c2csc(-c3cn(C)c4ccccc34)n2)c2cnccc21`, for which the growth was 83.2% in the assay on NCI-H23 lung; 112% with NCI-H226 lung; 66.6% in the assay with NCI-H322M lung; 42.1% in the assay on HOP-62 NSCLC; -46.2% (active) in the assay on NCI-H460 lung; 55.5% in the assay on HOP-92 NSCLC. For the same compound, the growth in the assay on NCI-H522 lung was 16.7%; in the assay with A549/ATCC NSCLC, 15.3%; with 786-0 renal it was -87.9% (active); with COLO 205 colon, -68% (active); in the assay with DU-145 prostate, 29.2%; in the assay on K-562 leukemia, -39.2% (active). Moreover, the growth was -92.4% (active) in the assay with MALME-3M melanoma; -17.7% (active) in the assay with MDA-MB-231 breast; -40.7% (active) in the assay with RXF 393 renal; 45.1% in the assay on SF-268 CNS; -73.1% (active) in the assay with SF-295 CNS; -87% (active) in the assay with SF-539 CNS. For the same compound, the growth in the assay with UACC-257 melanoma is -58.2% (active); in the assay with M14 melanoma, -82.6% (active).

For `c1csc(-c2cn3nc(-c4c[nH]c5ccccc45)sc3n2)c1`, the growth in the assay with NCI-H23 lung is 36.9%; in the assay on NCI-H226 lung it was 72.4%; in the assay on NCI-H322M lung, 25%; in the assay with HOP-62 NSCLC, 27%; in the assay on NCI-H460 lung, 11.2%; with HOP-92 NSCLC, 38.3%. Also, the growth in the assay on NCI-H522 lung is -6.13% (active); in the assay on A549/ATCC NSCLC, 35%; in the assay with 786-0 renal, 42.2%; in the assay on COLO 205 colon it was 5.46% (active); in the assay with DU-145 prostate it was 13.4%; in the assay on K-562 leukemia, 15.6%. Also, the growth in the assay on MALME-3M melanoma was 23.7%; with MDA-MB-231 breast, 22.9%; in the assay on RXF 393 renal, 34.4%; in the assay on SF-268 CNS it was 46.1%; in the assay on SF-295 CNS, 14.4%; with SF-539 CNS it was -12.8% (active). Further, the figures for the growth in the assay on UACC-257 melanoma and in the assay on M14 melanoma were 60.1% and 8.8% (active), respectively.
